Experiments:
[1] = target: T1, Aspartate--tRNA(Asp/Asn) ligase (Mycobacterium tuberculosis (strain ATCC 25618 / H37Rv)) (UniProt P9WFW3); assay: Assay for Asp RNA synthetase-1 from Mycobacterium tuberculosis; assay type: functional; set-up: scale not given: direction of the effect not stated beside the values; conditions: 30 µM; note: in the data most compounds retested in dose-response had high values
T1 sequence (whole entry): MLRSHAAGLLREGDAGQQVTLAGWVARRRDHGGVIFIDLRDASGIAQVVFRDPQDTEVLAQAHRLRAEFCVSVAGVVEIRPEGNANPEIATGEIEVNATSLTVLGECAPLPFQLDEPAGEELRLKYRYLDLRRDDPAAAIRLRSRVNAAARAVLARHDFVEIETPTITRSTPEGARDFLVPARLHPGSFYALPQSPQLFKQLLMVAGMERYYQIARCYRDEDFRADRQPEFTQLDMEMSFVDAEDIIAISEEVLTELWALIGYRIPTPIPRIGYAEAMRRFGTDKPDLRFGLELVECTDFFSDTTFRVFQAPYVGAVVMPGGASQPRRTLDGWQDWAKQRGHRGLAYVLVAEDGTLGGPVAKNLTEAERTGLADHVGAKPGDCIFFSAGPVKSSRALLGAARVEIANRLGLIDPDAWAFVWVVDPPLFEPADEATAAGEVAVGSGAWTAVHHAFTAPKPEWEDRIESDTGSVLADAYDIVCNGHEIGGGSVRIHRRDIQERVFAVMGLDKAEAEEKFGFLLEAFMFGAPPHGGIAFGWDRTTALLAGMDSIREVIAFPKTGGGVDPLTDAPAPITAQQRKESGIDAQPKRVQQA

[2] = target: Shiga toxin 2 (Escherichia coli O157:H7) (UniProt P09385+P09386); assay: E. coli 0.157:H7 Shiga Toxin SOP - stx2 screening assay; assay type: functional; set-up: scale not given: direction of the effect not stated beside the values; conditions: 30 µM

| Compound | Percent Effect [1] | Percent Effect [2] |
| --- | --- | --- |
| Cc1cc(C)cc(OCCC(=O)N2CCCC(n3cncn3)C2)c1 (configuration not stated) | -4.66% | 5.55% |
| O=S(=O)(c1cccnc1)N1CCN(CCn2ccnc2)CC1 | -4.66% | -38.1% |
| Cc1cnc(CN2CCCC(c3cc(C(F)(F)F)[nH]n3)C2)cn1 (configuration not stated) | -6.86% | 7.14% |
| Cc1cc(C)n2cc(CN3CCCC3Cn3nc(C)nc3C)nc2n1 (configuration not stated) | -2.84% | 5.36% |
| CN(C)C(=O)CC1CC2(CCN(C(=O)N(C)C)CC2)Oc2ccccc21 (configuration not stated) | 1% | -12.4% |
| Cc1nc(C2CCCN(C(=O)CO)C2)cc(N2CCOCC2)n1 (configuration not stated) | -4.78% | 17.9% |
| CC(C)NC(=O)CC1COC2(CCN(Cc3ccccc3)CC2)C1 (configuration not stated) | -2.02% | -36% |
| Cc1nc(-c2ccc(Cl)s2)sc1C(=O)NCCS(N)(=O)=O | -0.408% | -17.2% |
| CCN(c1ccc(C(=O)NCCCN2CCCC2)cc1)S(=O)(=O)CC | 2.52% | -46.4% |
| Cn1nnc2c1CCN(CC1CC1)C2COCc1ccccc1 (configuration not stated) | 1.84% | 0.25% |
| Cc1nc(C)n(CC2CCCN(c3ncnc4[nH]ccc34)C2)n1 (configuration not stated) | -1.82% | 2.99% |
| CCn1cnnc1CNC(=O)N1CCN(c2cccc(OC)c2)CC1 | 0.152% | -10.2% |
| CN(Cc1ccc(F)cc1)C(=O)NCc1nnc2n1CCCCC2 | -5.74% | -16.9% |
| CCC(C)[C@H](NC(=O)c1cc(Br)ccc1-n1cnnn1)C(=O)OC (some centres not stated) | -2% | -22.1% |
| CN(C)S(=O)(=O)N1CCC(Oc2ccc(C#N)cc2)CC1 | 0.641% | -1.14% |
| Cc1cccc(N2CCN(CCNC(=O)c3ccnn3C)CC2)c1 | 5.62% | -28.1% |
| COCC1CC2(CCN(Cc3cnn(C)c3)CC2)CN1C(C)C (configuration not stated) | 10.7% | -9.26% |
| CN(Cc1ccc2c(c1)OCCO2)C(=O)NCCc1cnn(C)c1 | 3% | 26.7% |
| CCc1ncc2c(n1)CN(CC(=O)Nc1nnc(C)s1)CC2 | 4.25% | -18.6% |
| CN(Cc1ccco1)Cc1ccccc1CNC(=O)c1cc[nH]n1 | 0.435% | 9.38% |
| COc1c(CNCc2ccc(N(C)C)nc2)c(C(C)C)nn1C | 0.0333% | 14% |
| CCN1CCO[C@]2(CCC[C@H]2COCc2csc(C)n2)C1 | -0.869% | 7.16% |
| COc1cccc(C(=O)N2CCCC(C(=O)CCc3ccccc3)C2)c1 (configuration not stated) | 4.2% | -7.01% |

| Compound | Percent Effect [1] | Percent Effect [2] |
| --- | --- | --- |
| CN(Cc1cn2c(n1)CN(C1CCOC1)CC2)Cc1ccco1 (configuration not stated) | 4.4% | -24.2% |
| COc1ccccc1CC(=O)NS(C)(=O)=O | -7.77% | 0.472% |
| CS(=O)(=O)N1CCN(C(=O)Cn2ccc3c(Cl)cccc32)CC1 | -0.673% | -16.5% |
| Cc1nc(CNC(=O)NCCc2ccc(N(C)C)cc2)cs1 | 6.93% | 16.6% |
| Cc1cc(C)n(C2CN(CC(=O)N(C)Cc3ccc(C)o3)C2)n1 | -0.898% | 0.889% |
| Cc1csc(N2CCN(Cc3ccccn3)CC2C)n1 (configuration not stated) | 6.41% | -0.687% |
| NC(=O)C1CN(C(=O)Nc2ccccc2SC(F)(F)F)CCO1 (configuration not stated) | -5.1% | -11.7% |
| COc1ccccc1OC1(C(=O)O)CCN(c2nccnc2C)CC1 | 1.09% | -3.46% |
| O=C(CO)N1C[C@H]2CC[C@@H]1CN(C1Cc3ccccc3C1)C2 | 7.69% | 11.7% |
| Nc1cc2c(nn1)CCN(C(=O)CC1CCCC1)C2 | -1.69% | 2.23% |
| O=C(COc1coc(CN2CCCC2)cc1=O)NCc1ccccc1Cl | -2.03% | -62.7% |
| Cc1oncc1C(=O)NCc1cc(=O)n2c(n1)CN(C)CCC2 | 16% | -2% |
| Cc1ccc(CN2CCC3(CC2)OC(C(=O)N(C)C)c2ccccc23)o1 (configuration not stated) | 3.43% | -27.1% |
| Cc1cnn(CC2CCCCN2C(=O)c2cc(C(N)=O)cs2)c1 (configuration not stated) | -2.6% | 1.14% |
| O=C(NCCN1CCc2ccccc2C1)c1scnc1Cl | 1.6% | -3.31% |
| CCCc1nc(N2CCN(CC)CC2)c2c(n1)c(C)nn2CC | 11.2% | -8.6% |
| O=C(CN1CCC(C(=O)c2cc(F)ccc2F)CC1)NC1CCCC1 | -0.27% | -63.4% |
| Cc1ccc(C(C)N(C)Cc2nc3c(cnn3C)c(=O)[nH]2)cc1 (configuration not stated) | 1.46% | 12.8% |
| COc1ccc(CN2CCOC3(CCCN(c4nnc(C)o4)C3)C2)cc1 (configuration not stated) | -5.88% | 7.44% |
| Cn1ccc(C(=O)N2CCN(CCc3ccccc3)CC2)cc1=O | -1.76% | -19.1% |
| O=S(=O)(NCC1CCN(c2ccccn2)CC1)c1ccccc1F | -0.51% | -13.6% |
| CC(C)c1nn(C)c(N2CCOCC2)c1CNCC(=O)N(C)C | -4.92% | -14.4% |
| Cc1cc(CN2CCc3nn(C(C)C)c(=O)cc3C2)no1 | -1.25% | 6.39% |

From ChEMBL document CHEMBL3988442, “University of Dundee, Small-Polar-MMV Screening Library” (2021)
